VACV mCherry inh: qHTS for Stage-Specific Inhibitors of Vaccinia Orthopoxvirus: mCherry Reporter Primary qHTS; Vaccinia virus mCherry reporter infection, fluorescence; Potency, µM (doses to about 36.5 µM), actives largely listed as inhibitors; 0.63% of 310,000 active; AID 720579, 2013; calls by dose curve; tested in A549 cells; note: nearly all actives have a fitted effect of over 35% in size
Vaccinia Venus: qHTS for Stage-Specific Inhibitors of Vaccinia Orthopoxvirus: Venus Reporter Primary qHTS. Vaccinia virus Venus reporter expression, fluorescence. Potency, µM (titrated, usually from 36.5 µM), usual class: inhibitors. 0.46% of 330,000 active. AID 720580, 2013; calls by dose curve; tested in A549 cells; note: nearly all actives have a fitted effect of over 30% in size
Lassa entry inh: qHTS for Inhibitors of binding or entry into cells for Lassa Virus; Lassa virus pseudotype entry inhibition, cell reporter; Potency, µM (top dose mostly 37.9 µM), actives largely listed as inhibitors; 1.2% of 300,000 active; calls by dose curve; tested in HEK293 cells; note: nearly all actives have a fitted effect of over 50% in size
FMDV antiviral: High Throughput Screening for Foot and Mouth Disease Virus Antivirals; FMDV antiviral cell-based qHTS; Potency, µM (top dose mostly 57.9 µM), usual class: inhibitors; 1.2% of 410,000 active; AID 1159524, 2015; calls by dose curve; tested in HEK293T cells; note: read-out not given here; nearly all actives have a fitted effect of over 45% in size
MARV entry inh: qHTS for inhibitors of binding or entry into cells for Marburg Virus; Marburg virus pseudotyped entry inhibition, cell reporter; Potency, µM (titrated, usually from 37.8 µM), hits mostly inhibitors; 1.8% of 300,000 active; AID 540276, 2011; calls by dose curve; tested in HEK293 cells
HCMV inh: qHTS Assay for inhibitors of the human cytomegalovirus (HCMV). activity change, negative = inhibition, % at 57.5 µM. HFF cells, HCMV-luciferase reporter, 72 h; hits give low values. 4.5% of 410,000 active; in the data active = activity change below about -60%; inconclusive = no clear call, values can overlap the other calls; inactive = above about -39%
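After 16 h attachment at 37C, HFF cells received test compound and HCMV-luciferase (1 PFU/cell); reporter luminescence read 72 h later, data normalized against buffer-only and known inhibitor Salinomycin.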
A number is an active result; [ ] = another dose, or the depositor's remark. In the library only some 6.5% were active in any assay of this set; here they are far more common.

How did Cc1ccc(S(=O)(=O)N(CC(=O)N/N=C\c2cccs2)c2cccc3cccnc23)cc1 do in these assays?
VACV mCherry inh: inactive; Vaccinia Venus: inactive; Lassa entry inh: inconclusive; FMDV antiviral: inactive; MARV entry inh: inactive; HCMV inh: -63

How did C[n+]1ccc(/C=C/c2ccc3ccccc3c2)cc1 do in these assays?
VACV mCherry inh: inconclusive; Vaccinia Venus: inconclusive; FMDV antiviral: inactive

What do the screens show for `COc1cccc(-c2nc(C(=O)NCC3CCCO3)cc3c2[nH]c2ccccc23)c1` (stereo unspecified)?
VACV mCherry inh: inconclusive; Vaccinia Venus: inactive; FMDV antiviral: inconclusive; HCMV inh: inactive

Results for Cc1cc(-c2cc(F)cc3c2OC(CNC(=O)[C@@H]2CCC(=O)N2)C3)ccc1F (stereo partly specified) ?
VACV mCherry inh: inactive; Vaccinia Venus: inactive; FMDV antiviral: inactive

Results for COc1ccc(-c2nc(CSCC(=O)N3CCN(c4ccc(OC)cc4)CC3)c(C)o2)cc1 ?
VACV mCherry inh: inactive; Vaccinia Venus: inconclusive; Lassa entry inh: inactive; FMDV antiviral: inactive; MARV entry inh: inactive; HCMV inh: inactive

How did CCCOc1ccc(C(=O)C(CN2CCOCC2)c2ccccc2)cc1 (stereo unspecified) do in these assays?
VACV mCherry inh: inconclusive; Vaccinia Venus: inconclusive; Lassa entry inh: inconclusive; FMDV antiviral: 14.1µM; MARV entry inh: 15.8µM; HCMV inh: -103.9

What do the screens show for `CN1C(=O)c2ccccc2Sc2ccc(NC(=O)N3CCN(c4ccccc4)CC3)cc21`?
VACV mCherry inh: inconclusive; Vaccinia Venus: inconclusive; Lassa entry inh: inactive; FMDV antiviral: inconclusive; MARV entry inh: inconclusive; HCMV inh: -76.5

Results for Cc1ccc(-c2ccc(CN3C(C(C)C)C(=O)N(Cc4cn(CC5CCCCC5)nn4)CCS3(=O)=O)cc2)cc1 (stereo unspecified) ?
VACV mCherry inh: inactive; Vaccinia Venus: inconclusive; Lassa entry inh: inconclusive; FMDV antiviral: inactive; HCMV inh: inactive

How did COc1ccccc1C(=O)Nc1nnc(SCc2cc(=O)n3ccc(C)cc3n2)s1 do in these assays?
VACV mCherry inh: inactive; Vaccinia Venus: inactive; Lassa entry inh: inactive; FMDV antiviral: inactive; HCMV inh: inactive

Results for CNC(=S)N1N=C(c2ccc(C)cc2)CC1c1ccc(Br)cc1 (stereo unspecified) ?
Lassa entry inh: inconclusive; FMDV antiviral: inactive; MARV entry inh: inconclusive; HCMV inh: inactive

What do the screens show for `CCOC(=O)[C@]12CCCC=C1N(Cc1ccc(Cl)cc1Cl)C(=O)[C@H](CC(=O)N1CCSCC1)C2`?
VACV mCherry inh: inactive; Vaccinia Venus: inactive; FMDV antiviral: inactive; HCMV inh: inactive

What do the screens show for `CC(C)C[C@H]1CN=C(Nc2ccccc2)N1CC1CCC(C(C)(C)C)CC1` (stereo partly specified)?
VACV mCherry inh: 28µM; Vaccinia Venus: inconclusive; FMDV antiviral: inconclusive

How did C[C@H](CO)N1C[C@H](C)[C@@H](CN(C)S(=O)(=O)c2ccc(F)cc2)Oc2ccc(NC(=O)Nc3ccc(C(F)(F)F)cc3)cc2C1=O do in these assays?
VACV mCherry inh: inconclusive; Vaccinia Venus: inconclusive; FMDV antiviral: inconclusive; HCMV inh: inactive

What do the screens show for `Cc1cc(N2CCN(c3ccccc3)CC2)nc(-c2ccccc2)n1`?
VACV mCherry inh: inactive; Vaccinia Venus: inactive; Lassa entry inh: inconclusive; FMDV antiviral: inactive; MARV entry inh: inactive; HCMV inh: inactive

How did COc1ccc(NC(=O)[C@@H]2CC=C[C@@H]3CCN(C4CC4)C(=O)[C@@H]32)cc1 do in these assays?
VACV mCherry inh: inactive; Vaccinia Venus: inactive

What do the screens show for `CCOC(=O)C1(Cc2ccc(Cl)cc2)CCN(C(=O)c2sc(C)nc2C)CC1`?
FMDV antiviral: 31.6µM; HCMV inh: -76.4

How did c1cncc(Nc2c3ccccc3nc3ccccc23)c1 do in these assays?
VACV mCherry inh: inactive; Vaccinia Venus: inconclusive; Lassa entry inh: inactive; FMDV antiviral: inactive; MARV entry inh: inconclusive; HCMV inh: -86

Results for O=c1[nH]cnc2c1c(-c1ccccc1)cn2-c1cccc(Cl)c1 ?
FMDV antiviral: inactive; HCMV inh: inactive

Results for O=C(Cc1ccccc1)N1CCN(c2ccc([N+](=O)[O-])cc2)CC1 ?
FMDV antiviral: inconclusive; MARV entry inh: inactive; HCMV inh: -64

Results for COc1ccc(NC(=O)Cc2ccc(Cl)c(Cl)c2)cn1 ?
VACV mCherry inh: inactive; Vaccinia Venus: inactive; FMDV antiviral: inactive; HCMV inh: inactive

What do the screens show for `Cc1cccc(NC(=O)CNC(=O)[C@H]2O[C@@H](n3ccc(=O)[nH]c3=O)[C@H](O)[C@@H]2O)c1C`?
VACV mCherry inh: inactive; Vaccinia Venus: inactive; FMDV antiviral: inactive; HCMV inh: inactive

Results for CNC(=S)N(CCc1cccc(C)c1)Cc1cc2cc(OC)c(OC)cc2[nH]c1=O ?
VACV mCherry inh: inactive; Vaccinia Venus: inactive; Lassa entry inh: inactive; FMDV antiviral: inactive; MARV entry inh: inconclusive; HCMV inh: inactive

Results for CNC(=S)N1N=C(c2ccc(C)cc2)CC1c1ccc(Cl)cc1 (stereo unspecified) ?
Lassa entry inh: 9.2µM; FMDV antiviral: inactive; MARV entry inh: inconclusive; HCMV inh: inactive

Results for CC(C)Cc1ccc(C(C)C(N)=NCCc2ccccc2)cc1 (stereo unspecified) ?
VACV mCherry inh: inconclusive; Vaccinia Venus: inactive; Lassa entry inh: inconclusive; FMDV antiviral: inactive; MARV entry inh: 2.2µM; HCMV inh: -87

What do the screens show for `CCCSc1nsc(NC(=O)CC)n1`?
VACV mCherry inh: inactive; Vaccinia Venus: inactive; Lassa entry inh: inconclusive; FMDV antiviral: inactive; MARV entry inh: 13µM; HCMV inh: inactive

Results for O=C1CCCN1c1ncc(S(=O)(=O)c2ccc([N+](=O)[O-])cc2)s1 ?
VACV mCherry inh: 11µM; Vaccinia Venus: inconclusive; Lassa entry inh: inactive; FMDV antiviral: inconclusive; MARV entry inh: inactive; HCMV inh: inactive

What do the screens show for `CC(C)(C)c1ccc(-n2ncc3c2CCCC3NC(=O)c2ccncc2)cc1` (stereo unspecified)?
VACV mCherry inh: inactive; Vaccinia Venus: inactive; Lassa entry inh: inactive; FMDV antiviral: inconclusive; MARV entry inh: inactive; HCMV inh: inactive

Results for CC1CCC/C(=C\c2ccc(O)cc2)C1=O (stereo unspecified) ?
FMDV antiviral: inactive; HCMV inh: inactive

Results for COc1ccc(C(=O)c2ccc(Cl)c([N+](=O)[O-])c2)cc1 ?
VACV mCherry inh: inactive; Vaccinia Venus: inactive; Lassa entry inh: inconclusive; FMDV antiviral: inconclusive; MARV entry inh: 5.8µM; HCMV inh: -83.0

What do the screens show for `CC(=O)c1cn(CCOc2cc(C)ccc2C)c2ccccc12`?
VACV mCherry inh: inactive; Vaccinia Venus: inactive; Lassa entry inh: inactive; FMDV antiviral: inconclusive; MARV entry inh: 1.6µM; HCMV inh: inactive

How did Cc1nn(C)c(NC(=O)c2ccccc2Cl)c1Cl do in these assays?
FMDV antiviral: inactive; MARV entry inh: inactive; HCMV inh: inactive
